# NS1 function inh: qHTS Assay for Inhibitors of Influenza NS1 Protein Function; 270,000 compounds, 0.4% hits; Potency, µM (highest dose often 46.1 µM), without a hit: at the top dose activity, positive = more growth; further: potency means the concentration at half of the fitted maximal effect; actives are rising curves; nearly all actives have a fitted effect of over 50% in size
#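 OD600 was taken as the measure of yeast growth restored by compound in an NS1-expressing S. cerevisiae strain. Cells had been washed out of glucose medium and diluted 1:100 into galactose -URA medium, pH 6.0.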
# Cruzain Triton: qHTS Assay for Promiscuous and Specific Inhibitors of Cruzain (with detergent) | Cruzipain (Trypanosoma cruzi), P25779 | purified cruzain, Z-FR-AMC fluorescence, 0.01% Triton | Potency, µM, for inactives: max response, negative = inhibition, usual class: inhibitors | 200,000 compounds, 0.43% hits; active means well fitted curve in the direction sought with a large enough effect; inconclusive means small, poorly fitted or top-dose-only effect, or another doubt; inactive means no such curve, though single readings can be large; an effect the other way counts as inactive or inconclusive;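 further: potency means the concentration at half of the fitted maximal effect; plate controls were neutral wells for no effect and buffer without enzyme for full effect; nearly all actives have a fitted effect of over 40% in size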
# Target sequence (P25779 123-467 limits assumed): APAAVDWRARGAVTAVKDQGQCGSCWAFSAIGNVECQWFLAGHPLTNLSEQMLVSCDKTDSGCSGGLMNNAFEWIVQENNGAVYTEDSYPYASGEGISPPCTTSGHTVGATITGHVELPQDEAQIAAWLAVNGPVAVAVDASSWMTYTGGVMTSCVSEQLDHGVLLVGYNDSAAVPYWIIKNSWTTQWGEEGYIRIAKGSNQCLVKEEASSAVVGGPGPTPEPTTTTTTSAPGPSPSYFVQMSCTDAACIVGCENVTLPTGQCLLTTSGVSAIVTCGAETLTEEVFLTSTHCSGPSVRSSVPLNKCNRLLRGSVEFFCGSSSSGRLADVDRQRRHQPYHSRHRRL
#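 Z-FR-AMC hydrolysis (2 uM substrate) by cruzain (1.5 nM) monitored kinetically at ex 360/em 450 nm after 15 min room-temperature compound exposure; 0.01% Triton X-100, pH 5.5, 5 mM DTT.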
# Cruzain noTriton: qHTS Assay for Promiscuous and Specific Inhibitors of Cruzain (without detergent); Cruzipain (Trypanosoma cruzi), P25779; purified cruzain, Z-FR-AMC fluorescence, no detergent; Potency, µM, for inactives: max response, negative = inhibition, most hits filed as inhibitors; 200,000 compounds, 2.3% hits; AID 1476, 2009; active means well fitted curve in the direction sought with a large enough effect; inconclusive means small, poorly fitted or top-dose-only effect, or another doubt; inactive means no such curve, though single readings can be large; an effect the other way counts as inactive or inconclusive;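 further: potency means the concentration at half of the fitted maximal effect; plate controls were enzyme without inhibitor for no effect and buffer without enzyme for full effect; nearly all actives have a fitted effect of over 40% in size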
#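 Purified cruzain at 1.5 nM, pre-incubated 15 min with compound at room temperature in 100 mM sodium acetate pH 5.5, 5 mM DTT, 0.00005% Triton X-100. Reaction started with 2 uM Z-FR-AMC; AMC fluorescence increase over 60 s gives rate.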
# Flu NS1 inh: Assay for Inhibitors of Influenza NS1 Protein Function: Hit Validation; shares compounds with NS1 function inh; influenza NS1 function cell assay, 15-point titration; activity change, negative = inhibition, % at 32.9 µM; 1,400 tested, under 10 active; AID 492980, 2010; further: 0% is about no effect
# Flu PR8 replic: Assay for Inhibitors of Influenza NS1 Protein Function: Influenza virus replication assay in MDCK cells infected with virus A/PR/8/34. 95 compounds, 30% hits. AID 504647, 2011. MDCK infected influenza A/PR/8/34, virus titer TCID50; hits give low values. virus titer (log TCID50), log10 TCID50 at 5 µM. shares compounds with NS1 function inh; call rule not given here
# An asterisk follows results filed as active; ? = inconclusive; · = no result given. The full list was thinned out, with hits kept by preference. Unless noted, the call rests on the fitted dose curve.
SMILES,NS1 function inh,Cruzain Triton,Cruzain noTriton,Flu NS1 inh,others
COc1ccccc1CNc1ncncc1-c1ccccc1Cl,·,0%,-3%,·,
CCC(C(=O)NC1CCCC1)N(C(=O)Cn1nnc(-c2cccs2)n1)c1cnc2ccccc2c1 (configuration not stated),-26%,0%,7%,·,
Cc1ccc2ccc3cc(C(=O)N4CCN(c5ccccc5F)CC4)nc3c2[nH]1,·,-2%,-22%,·,
Cc1c(NC(=O)c2ccc(N3CCCC3)c([N+](=O)[O-])c2)cccc1-c1nc2ccccc2s1,2µM*,-7%,7.9µM*,11,
COc1cc(C2NC(=S)NC(c3ccccc3)=C2C(C)=O)ccc1O (configuration not stated),6%,·,·,·,
COc1ccccc1/C=N/NC(=O)c1nnn(-c2nonc2N)c1-c1cccs1,2.2µM*,·,·,19,
COc1cccc(-c2nccc(N(C)Cc3ccco3)n2)c1,·,-2%,-7%,·,
COc1ccc(NC(=O)C2=C(C)Nc3c(C(=O)Nc4ccc(C)cc4)cnn3C2c2cc(OC)ccc2OC)cc1 (configuration not stated),·,-6%,-1%,·,
CCc1nnc(NC(=O)CSc2nccn2Cc2ccccc2)s1,·,2%,-11%,·,
CCOc1ccc(N2C(=O)/C(=C\c3ccccc3OC)S(=O)(=O)C2c2cccc([N+](=O)[O-])c2)cc1 (configuration not stated),11µM*,-2%,-6%,-34,
CCOC(=O)C1CCN(C(=O)CS(=O)Cc2nc(-c3ccc(C)cc3)oc2C)CC1 (configuration not stated),11µM*,-3%,18%,0,Flu PR8 replic=8
COc1ccc(NS(=O)(=O)c2cc(NC(=O)/C=C/c3cc(OC)ccc3OC)ccc2N2CCCCC2)cc1,10µM*,-2%,6.3µM*,17,
COc1cc(NC(=S)NC(=O)c2c(OC)cccc2OC)ccc1NC(=O)c1cccs1,7%,-7%,-14%,·,
NC(=O)[C@@H]1CC2(CC(c3cccc(NC(=O)CC(c4ccccc4)c4ccccc4)c3)=NO2)CN1C(=O)c1ccc(Cl)cc1 (some centres not stated),4µM*,·,·,0,
CC(C)(C)C1CCc2onc(C(=O)Nc3ccc(F)cc3F)c2C1 (configuration not stated),?,-1%,-2%,?,
O=C(COc1ccc(F)cc1)NCc1ccc2c(c1)CCN2C(=O)c1ccccc1,·,-1%,21%,·,
CC(C)(C)NC(=O)C(c1ccsc1)N(CCc1ccccc1)C(=O)Cn1nnc2ccccc21 (configuration not stated),?,6%,13%,5,
Cc1cc(C)c(/C=C/c2onc(C)c2S(=O)(=O)N2CCC(C(=O)NCC(C)c3ccccc3)CC2)c(C)c1 (configuration not stated),·,-3%,4%,·,
Cc1sc2nc(CN(Cc3cccs3)C(=O)NC3CCCCC3)[nH]c(=O)c2c1C,0.45µM*,1%,11%,?,
COCCOC(=O)C1=C(C)NC(C)=C(C(=O)OC(C)C)[C@H]1c1cccc([N+](=O)[O-])c1,·,-5%,23%,·,
CCCn1c(-c2ccc(F)cc2)nc2c(N3CCC(N(C)C)C3)nc(C)nc21 (configuration not stated),·,0%,1%,·,
Cc1ccc(CNC(=O)C2CCCN(c3nc4c(C)cc(C)cc4s3)C2)cc1 (configuration not stated),·,1%,0%,·,
N#Cc1c(-c2ccco2)cc(-c2ccccc2)[nH]c1=O,13%,·,·,·,
CCCS(=O)(=O)c1ccc(COC(=O)c2ccc(NC(C)=O)cc2)cc1,-4%,·,·,·,
COc1ccc(-n2c(C(C)n3nc(C)c([N+](=O)[O-])c3C)n[nH]c2=S)cc1 (configuration not stated),9%,-2%,-3%,·,
SMILES,NS1 function inh,Cruzain Triton,Cruzain noTriton,Flu NS1 inh,others
COC(=O)Cc1c(C)c2ccc(O)c(CNCc3ccc(OC)c(OC)c3)c2oc1=O,7%,·,·,·,
CCn1c(SCC(=O)Nc2sc3c(c2C#N)CCCC3)nnc1-c1ccncc1,4%,-10%,?,·,
O=[N+]([O-])c1ccc(N(c2ccccc2)c2ccccc2)cc1,?,0%,?,?,
FC(F)(F)c1cccc(NC(=S)N2CCN(c3cccc(C(F)(F)F)c3)CC2)c1,?,-3%,-9%,31,
O=C(Cc1ccc(NC(=O)N2CCCCc3ccccc32)cc1)NCc1cccc(Br)c1,·,-5%,6%,·,
Cc1ccc(S(=O)(=O)N(C)c2cc(S(=O)(=O)N3CCC(C)CC3)c(C)cc2C)cc1,11µM*,1%,-3%,10,
CCN(CC)c1ccc(NC(=O)C2CCN(S(=O)(=O)c3ccc4c(c3)oc(=O)n4C)CC2)c(C)c1,·,-1%,1%,·,
Nc1nc(NCc2ccco2)nc(Nc2cccc(F)c2)c1[N+](=O)[O-],-2%,·,·,·,
O=C(c1ccc(-c2ccc([N+](=O)[O-])cc2)o1)N1CCCCC1,-50%,-7%,-5%,·,
CC1C(=O)N(c2ccc(S(=O)(=O)N(C)C)cc2)C1(/C=C/c1ccccc1)C(=O)NC1CCCC1 (configuration not stated),8.9µM*,-4%,3%,18,
O=C(/C=C/c1ccc(Br)cc1)c1ccc(NC2=NCCCS2)cc1,?,-17%,?,?,
CCCCC/C=C\C[C@@H](O)/C=C/C=C\C/C=C\CCCC(=O)O,·,0%,-4%,·,
N#CCCn1c(=O)c(-c2cccc(C#N)c2)nc2cnc(N3CCOCC3)nc21,·,-3%,7%,·,
COc1ccc(S(=O)(=O)N2CCC(Oc3ccc(-n4cnnn4)cc3)CC2)cc1OC,·,-3%,?,·,
CCCOc1ccc(-c2cnc(SCC(N)=O)nc2N)cc1,8.9µM*,1%,-6%,11,
Cc1ccc(CCNC(=O)c2ccc3c(=O)n(-c4ccc(C)cc4)c(=O)[nH]c3c2)cc1,·,1%,3%,·,
CCc1nnc(NS(=O)(=O)c2ccc(NC(=O)c3cccc([N+](=O)[O-])c3)cc2)s1,22%,·,·,·,
COC(=O)C(NC(C)=O)(Nc1nc2ccc(C)cc2s1)C(F)(F)F (configuration not stated),8.9µM*,1%,0%,-5,
c1ccc(CCNC2=NCCCS2)cc1,?,2%,-2%,-9,
COc1ccc(N/C=C\C(=O)c2ccc3ccccc3c2)cc1,-4%,·,·,·,
Cc1cc(C)n2c(SCC(=O)N3CCN(S(=O)(=O)c4ccc(Cl)cc4)CC3)nnc2n1,10µM*,5%,5%,0,
O=C(CSc1nnc(-c2ccc(O)cc2)n1-c1ccccc1)CC(=O)Nc1ccccc1,10µM*,-1%,6%,23,
O=C(OCC1CCCO1)c1ccc2c(c1)N(Cc1c(F)cccc1Cl)C(=O)c1ccccc1S2(=O)=O (configuration not stated),·,-1%,-43%,·,
O=c1[nH]c2ccc(NCc3ccc(-c4cccc(Cl)c4)o3)cc2[nH]1,·,-2%,?,·,
CC(=O)C(N=Nc1ccccc1)(Sc1nnc(-c2ccccc2)n1-c1ccccc1)C(C)=O,-8%,1%,-25%,·,

# Source: PubChem BioAssay
